Assay results as given in PubChem BioAssay AID488789 (Broad Institute, 2010).
Measured potencies and affinities stand elsewhere. Inconclusive results are not listed. The source made the active and inactive calls.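 How the source made its calls: active means samples whose fitted half-maximal inhibition concentration is no more than ten times the top valid dose tested; inconclusive means flat response between -70 and -30, or invalid curve fit; inactive means flat within 30 of zero, potency above limit, or signal rising.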

Biological target: Trypsin (Sus scrofa) (UniProt P00761)
Sequence (P00761 whole entry, looked up): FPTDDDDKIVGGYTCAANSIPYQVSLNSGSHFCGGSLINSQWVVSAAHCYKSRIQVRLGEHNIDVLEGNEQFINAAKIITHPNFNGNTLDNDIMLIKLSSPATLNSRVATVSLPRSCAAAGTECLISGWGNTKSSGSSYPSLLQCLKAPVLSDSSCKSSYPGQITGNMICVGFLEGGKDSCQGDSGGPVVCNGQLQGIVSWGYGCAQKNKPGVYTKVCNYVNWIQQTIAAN
Assay: trypsin protease activity blockade – biochemical, quenched peptide fluorescence, cherry-pick, selectivity assay for Rce1 protease inhibitor project, dose response (AID 488789);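 further: more negative means stronger trypsin inhibition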
Details: porcine trypsin, quenched peptide cleavage fluorescence; series mostly up to 10 µM

**Q.** For `CN1CCN(c2ccc([N+](=O)[O-])c(Sc3nncn3C)c2)CC1`, which outcome is on record?
**A.** inactive

**Q.** How did the outcome turn out when `Cc1ccc(-c2cc(-c3ccccc3)cc(-c3ccccc3)[n+]2-c2ccccc2)cc1` was run?
**A.** inactive

**Q.** For `Cc1ccnc(-n2c(-c3ccco3)nc3ccccc3c2=O)c1`, which outcome is on record?
**A.** inactive

**Q.** For `C=CC[N+]1(C)CC[C@]23c4c5ccc(O)c4O[C@H]2C(=O)CC[C@@]3(O)[C@H]1C5` (stereo partly drawn), which outcome is on record?
**A.** inactive

**Q.** How did the outcome turn out when `CCOc1ccc(C2C(C#N)=C(N)Oc3c2c(=O)oc2ccccc32)cc1` (stereo not drawn) was run?
**A.** inactive

**Q.** How did the outcome turn out when `C=CCn1c(O)c(C(CC)=Nc2ccc(N(CC)CC)cc2)c(=O)[nH]c1=O` was run?
**A.** inactive

**Q.** Which outcome does the source give for `c1ccc(CCCN2CCN(CCOC(c3ccccc3)c3ccccc3)CC2)cc1` here?
**A.** inactive

**Q.** `Cc1nccc2c1[nH]c1ccccc12` was tested. Which outcome did it give?
**A.** inactive

**Q.** With `CC(=O)OCC[N+](C)(C)C` as the compound, how does the outcome read?
**A.** inactive

**Q.** With `CN1CC(C(=O)c2ccc(Cl)cc2)C(c2ccc(Cl)cc2Cl)C1` (stereo not drawn) as the compound, how does the outcome read?
**A.** inactive

**Q.** How did the outcome turn out when `O=[N+]([O-])c1ccc(C[n+]2c(-c3ccccc3)cc(-c3ccccc3)cc2-c2ccccc2)cc1` was run?
**A.** inactive

**Q.** How did the outcome turn out when `Clc1ccc(C[n+]2c(-c3ccccc3)cc(-c3ccccc3)cc2-c2ccccc2)cc1` was run?
**A.** inactive

**Q.** `CCOC(=O)[C@@H]1[C@H]2COc3ccc(Br)cc3[C@@H]2N2C(=O)N(c3cccc(C)c3)C(=O)[C@]12C` was tested. Which outcome did it give?
**A.** inactive
